# Experimental data: PubChem BioAssay AID652136 (The Scripps Research Institute Molecular Screening Center, 2013)
# Screen size: about 2,400 compounds; about 1,900 (79%) were called active. The set was probably picked from earlier hits. Not all results are given here. Values without a mark were called inactive.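 How the source made its calls: active means inhibition above the mean of all tested compounds plus 3 SD (cut at about 3% in these data); inactive means the rest.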
# Experiment: StAR reporter signal changes without DAX1, counter-screen for DAX1 inhibitor project, cell-based, luminescence, AF-2 mutant SF-1, transactivation (AID 652136);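 further: 0% = DAX-1 transfected cells with DMSO and 100% = cells without DAX-1 with DMSO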
# Conditions: HEK293 StAR-luciferase, SF-1 AF2 mutant, at 6.8 µM, stronger effect = higher value
row,SMILES,inhibition
1,CC(C)(O)C#Cc1ccc(CNC[C@H]2O[C@@H](n3cnc4c(=O)[nH]c(N)nc43)[C@H](O)[C@@H]2O)s1,-0.84%
2,Fc1ccc2cnc(-c3ccccc3)cc2c1,5.1% (active)
3,O=C(CSc1cccc[n+]1[O-])c1ccc(-c2ccccc2)cc1,1.01%
4,CCCNC(=O)C1CC(=O)N(c2ccc(OCc3ccccc3)cc2)C1 (configuration not stated),4.36% (active)
5,Clc1ccc(Nc2nc(-c3cccs3)cs2)nc1,7.52% (active)
6,COc1cc(/C=N/O)ccc1OCc1ccc([N+](=O)[O-])cc1,6.8% (active)
7,Cc1cc(C(=O)NCCc2ccc(Cl)cc2)c(C)o1,2.83%
8,CN1CCN(C(=O)c2ccc(-c3ccc(Br)cc3)o2)CC1,4.28% (active)
9,COc1cc(OC)c(C(=O)NNC(=O)c2ccc(NS(=O)(=O)c3cccs3)cc2)cc1OC,-0.43%
10,CC(C)c1ccc(Nc2nnc(SCC(=O)c3nnc(-c4ccccc4)o3)s2)cc1,5.91% (active)
11,O=C(NCCc1c[nH]c2ccccc12)c1cc2ccccc2oc1=O,7.29% (active)
12,Cc1ccc(-n2cc3ccc([N+](=O)[O-])cc3n2)cc1,6.18% (active)
13,CCc1ccc2oc(-c3ccc(N)cc3)nc2c1,4.11% (active)
14,CCOc1ccc(S(=O)(=O)Nc2cccc(C(=O)NCC3(N4CCCCC4)CCCCC3)c2)cc1,5.11% (active)
15,O=C(Nc1ccccc1)c1ccc2c(c1)OCCCO2,7.83% (active)
16,CCc1ccc(NC(=O)N2CCc3ccccc3C2)cc1,2.82%
17,c1ccc2[nH]c(-c3nc4ccccc4[nH]3)nc2c1,8.74% (active)
18,Cc1csc(SCC(=O)Nc2sccc2C#N)n1,10.8% (active)
19,CC(C)Cc1cc(C(=O)NCCc2ccccc2)no1,4.55% (active)
20,Cc1ccccc1Nc1nc(N)nc(CSc2ccccc2)n1,9.51% (active)
21,Cc1ccccc1OCC(=O)Nc1ccc2c(c1)ncn2C,5.06% (active)
22,CN1OC[C@@H]2CN[C@H](c3ccc(-c4ccccc4)cc3)C[C@@H]21,5.72% (active)
23,Cc1cc(OCc2cc(C(=O)NCc3cc(C(C)C)no3)no2)cc(C)c1Cl,3.41% (active)

row,SMILES,inhibition
1,CC1CCCN(c2ccc(C(=O)NCCc3ccccc3)cn2)C1 (configuration not stated),3.59% (active)
2,Cc1ccc(N/C=C/C(=O)c2ccccc2)cc1C,4.16% (active)
3,CSCCC(NC(=O)c1ccco1)C(=O)Nc1cc(C)ccn1 (configuration not stated),7.83% (active)
4,CCc1ccc(NC2Nc3cc(C)nn3S2)cc1 (configuration not stated),5.97% (active)
5,COc1ccc2nc(-c3ccccn3)ccc2c1,5.03% (active)
6,O=C(NCC1(N2CCCCC2)CCCCC1)c1ccc(NS(=O)(=O)c2ccc(F)cc2)cc1,6.24% (active)
7,COc1ccc(CCNC(=O)COC(=O)Cc2ccccc2F)cc1,-0.5%
8,COc1ccc(CCOC2OC(CO)C(OC(=O)/C=C/c3ccc(O)c(OC)c3)C(O[C@H]3O[C@@H](C)[C@H](O)[C@@H](O)[C@H]3O)C2O)cc1O (some centres not stated),1.22%
9,CC1CCN(CCCNC(=O)CN2C(=O)CSc3ccc(S(=O)(=O)N4CCCCC4)cc32)CC1,1.65%
10,CC1CCN(C(=O)COC(=O)c2cc(=O)[nH]c3ccccc23)CC1,5.98% (active)
11,O=C(NCCc1ccc(F)cc1)c1ccc2nccnc2c1,8.87% (active)
12,CC[C@]1(O)CC2CN(CCc3c([nH]c4ccccc34)[C@@](C(=O)OC)(c3cc4c(cc3OC)N(C=O)[C@H]3[C@@](O)(C(=O)OC)[C@H](OC(C)=O)[C@]5(CC)C=CCN6CC[C@]43[C@@H]65)C2)C1 (some centres not stated),-7.3%
13,COc1ccccc1CCC(=O)OCC(=O)N1CCN(S(=O)(=O)c2ccc(C)cc2C)CC1,1.55%
14,O=C(Nc1ccn(Cc2ccccc2)n1)c1n[nH]c([N+](=O)[O-])c1Cl,3.58% (active)
15,Cc1cccc(NC(=O)/C=C/c2ccc3c(c2)OCO3)n1,6.21% (active)
16,CC(C)(C)c1csc(NC2=NS(=O)(=O)c3ccccc32)n1,7.77% (active)
17,NC(=O)CSc1nnc(NC(=O)c2ccc3ccccc3c2)s1,7.69% (active)
18,O=C(O)c1cccc(N=NN2CCCCCC2)c1,8.65% (active)
19,COc1ccccc1Cc1c(-c2ccc(F)cc2)nc2ccc(C)cn12,3.36% (active)
20,CCCOc1ccc(C(=O)NCCc2ccccc2)cc1,4.75% (active)
21,O=C(Nc1ncccc1O)c1ccc(S(=O)(=O)N2CCCCCC2)cc1,2.43%
22,O=C(Nc1ccc(NC(=O)c2cccs2)cn1)c1ccco1,6.87% (active)
23,CC(=O)Nc1cccc(C(=O)OCC(=O)c2ccc3c(c2)OCO3)c1,5.14% (active)

row,SMILES,inhibition
1,CC(=O)Nc1cccc(-c2csc(Nc3cccc(C)n3)n2)c1,8.58% (active)
2,CCC(=O)Nc1ccc(-c2ccc(N3CCCCC3)nn2)cc1,2.89% (active)
3,COc1cccc(/C=C/C(=O)Nc2ccc3c(c2)OCCO3)c1,3.61% (active)
4,c1ccc(Cc2c(-c3ccco3)nc3c4ccccc4ccn23)cc1,8.27% (active)
5,CCN(c1ccccc1)S(=O)(=O)c1ccc(OCC(=O)N2CCCC2)cc1,1.13%
6,CNCC(O)c1ccc(O)c(O)c1 (configuration not stated),-2.85%
7,O=C(c1cnn(-c2ccc(Cl)cc2)c1)c1ccccc1O,7.41% (active)
8,Cc1sc(NC(=O)c2ccc3ncsc3c2)c(C(N)=O)c1C,5.5% (active)
9,Cc1nn(-c2ccc([N+](=O)[O-])cc2)c(N)c1-c1ccccc1,6.97% (active)
10,NS(=O)(=O)c1ccc2nc(NC(=O)C3=COCCO3)sc2c1,5.19% (active)
11,O=c1oc(/C=C/c2ccccc2)nc2ccccc12,7.24% (active)
12,CCN(CC(=O)Nc1c(F)cccc1F)C(=O)c1cnc(C)cn1,0.25%
13,Cc1cc(C)c(C)c(S(=O)(=O)N2CCN(C(=O)c3ccc4c(=O)n5c(nc4c3)CCC5)CC2)c1C,-0.34%
14,O=C(N/N=C\C1CC=CCC1)c1ccc(Br)o1 (configuration not stated),0.2%
15,Cc1c(C(=O)Nc2ccccn2)oc2ccc(Br)cc12,8.11% (active)
16,COc1ccc(Nc2ncc(F)c(N3CCOCC3)n2)cc1,7.01% (active)
17,Cc1ccc(-c2nc3ccccc3[nH]2)cc1N,8.86% (active)
18,CC(Oc1ccccc1[N+](=O)[O-])C(=O)N/N=C/c1ccoc1 (configuration not stated),-0.59%
19,Cc1nc2cc(NC(=O)Nc3cccc(F)c3)ccc2n1C,8.9% (active)
20,CCCc1cc(C(=O)Nc2ccc(Cl)cn2)cs1,6.47% (active)
21,COc1cc(C2c3cc4c(cc3C(O)C3COC(=O)C23)OCO4)cc(OC)c1OC (configuration not stated),-5.65%
